Inconclusive results are not listed. Active and inactive are the calls of the source. The call rests on the fitted dose curve; in most records, active means well fitted curve in the direction sought with a large enough effect; inconclusive means small, poorly fitted or top-dose-only effect, or another doubt; inactive means no such curve, though single readings can be large; an effect the other way counts as inactive or inconclusive. Numbered stars: 1 amine (or outer) side, 2 acyl side, 3 side chain; on linkers, the order of the positions; unused ones are H or OH. Bridge positions count the residues as written; N and C are the ends. Square brackets hold non-standard residues; d marks the D form. Peptide text beside a SMILES is read from it. ξ: configuration not given here. Phe(3R-OH) = O=C([C@@H](N[*:1])[C@H](O[*:3])c1ccccc1)[*:2]; NMeTrp(4-OMe) = CN[C@@H](Cc1c[nH]c2cccc(OC)c12)C(=O)O; ξThr(3R)(O-yl) = C[C@@H](O[*:3])C(N[*:1])C(=O)[*:2]; NMeThr(3ξ) = CN[C@H](C(=O)O)C(C)O; NMeL = CN[C@@H](CC(C)C)C(=O)O; NMeV = CN[C@H](C(=O)O)C(C)C; ξIle = CC[C@H](C)C(N)C(=O)O; ξV = CC(C)C(N)C(=O)O
Columns and labels:
[1] = U-118MG Cancer Cell Toxicity qHTS against the NCATS CANVASS Library (AID 1347351)
Procedure, shortened: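 Bortezomib titration and single-dose wells served as plate controls. Test compounds, 11 points, acted on 1000 cells/well for 72 h at 37 degrees C; CellTiter-Glo luminescence quantified remaining viable cells.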

[2] = A2780 Cisplatin Sensitive Ovarian Cancer Cell Toxicity qHTS against the NCATS CANVASS Library (AID 1347353); further: nearly all actives have a fitted effect of over 60% in size
Procedure, shortened: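 Seventy-two-hour exposure of cisplatin-sensitive A2780 ovarian cells to an 11-concentration qHTS series; cytotoxicity is inferred from loss of ATPLite luminescence. Bortezomib titration served as positive control.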

[3] = UWB1.289-WTBRCA1 Cancer Cell Toxicity qHTS against the NCATS CANVASS Library (AID 1347354)
Procedure, shortened: (§1)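 qHTS cytotoxicity: compounds tested in 11 concentrations on 1000 seeded cells per well over 72 h; bortezomib served as control; signal from CellTiter-Glo luminescence.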

[4] = HEK-293 Cancer Cell Toxicity qHTS against the NCATS CANVASS Library (AID 1347355); further: series mostly up to about 46 µM; nearly all actives have a fitted effect of over 65% in size
Procedure, shortened: as §1

[5] = HPAF-II 24hr Apoptosis Induction qHTS against the NCATS CANVASS Library (AID 1347356)
Procedure, shortened: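 Apoptosis induction in HPAF-II pancreatic cancer cells is measured as caspase-3/7 luminescence after a 24-hour exposure to compounds.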

[6] = test system: NAD(P)H diaphorase (Clostridium kluyveri); assay: Diaphorse counterscreen qHTS: Assay Interference Panel against the NCATS CANVASS Library (AID 1347362)
Procedure, shortened: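 Clostridium kluyveri diaphorase in PBS with 0.01% Tween-20 was preincubated 15 min at room temperature in the dark with compounds (11-point series). Resorufin fluorescence (ex 525/20, em 598/25) was read 5 min after adding resazurin/NADH.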

[7] = KB-8-5-11 Cancer Cell Toxicity qHTS against the NCATS CANVASS Library (AID 1347364); further: nearly all actives have a fitted effect of over 75% in size
Procedure, shortened: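 Natural products were titrated in 11 points onto KB-8-5-11 cells, 500 per well, and cytotoxicity was scored from CellTiter-Glo luminescence after 72 hr culture.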

[8] = SDT Cancer Cell Toxicity qHTS against the NCATS CANVASS Library (AID 1347365); further: nearly all actives have a fitted effect of over 60% in size
Procedure, shortened: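 Dispense 500 SDT cells per well; pin-transfer compounds; incubate 72 hr at 37C, 5% CO2, 95% RH; add CellTiterGlo and read luminescence.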

[9] = qHTS for ATAD5 Antagonist screened against the NCATS CANVASS Library (AID 1347370);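 further: HEK293T cells carrying an ATAD5 luciferase reporter co-treated with 10 µM 5-fluorouridine; series mostly up to about 46 µM; nearly all actives have a fitted effect of over 65% in size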
Procedure, shortened: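 HEK293T cells with a stably integrated ATAD5-controlled luciferase reporter were exposed to compounds (11-pt) alongside 10 uM 5-fluorouridine as ATAD5 stabilizer for 16hr at 37C. Viability was read by CellTiter-Fluor fluorescence, then ATAD5 by luminescence.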

[10] = biological target: Nuclear receptor subfamily 1 group I member 3 (Homo sapiens) (UniProt Q14994); assay: qHTS for Constitutive Androstane Receptor (CAR) Antagonist screened against the NCATS CANVASS Library (AID 1347372);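 further: cells stimulated with 50 nM CITCO agonist so inhibition reflects antagonism; series mostly up to about 46 µM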
Procedure, shortened: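 HepG2 cells stably carrying hCAR and a CYP2B6-2.2kb luciferase reporter were exposed to compounds plus 50 nM CITCO for 24hr at 37C. CAR activity was read by ONE-Glo luminescence, with viability measured first by CellTiter-Fluor.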

[11] = qHTS for Hypoxia signaling pathway (HIF-1) agonists against the NCATS CANVASS Library (AID 1347375)
Procedure, shortened: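 Inducers of HIF-1 signaling were detected in ME-180 cells bearing an HRE-driven beta-lactamase reporter after 17 h compound exposure. Activity came from CCF4-AM FRET emission ratio (460/530 nm) in qHTS format.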

[12] = DH5-alpha competent E. coli microbial cell viability qHTS against the NCATS CANVASS Library (AID 1347377); settings: outcome: dose series up to 46.1 µM unless noted
Procedure, shortened: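 Cell viability of competent DH5-alpha E. coli is scored from ATP content by luminescence. Cells sit overnight at 37C with compound across an 11-point concentration series.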

[13] = qHTS for H2AX Agonists against the NCATS CANVASS Library (AID 1347378)
Procedure, shortened: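 CHO-K1 cells were plated overnight at 37C, then exposed to compounds (concentration series, 0.76% DMSO final) for 3 hr at 37C. Lysates received Eu-cryptate anti-pH2AX (S139) and d2 anti-H2AX antibodies; after 24 hr at room temperature, TR-FRET 665/620 nm ratio was read.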

[14] = Cytotoxicity qHTS for assessment of Hepg2 cells membrane integrity screened against the NCATS CANVASS Library (AID 1347387)
Procedure, shortened: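 Fluorescence proportional to lysed-cell number, from LDH leaking out of HepG2 cells exposed 5 hr at 37C to 0.59 nM - 46 uM compound (11-point qHTS), is measured after 10 min with CytoTox-ONE.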

[15] = qHTS for Activators of p53 Stress Response Pathway screened against the NCATS CANVASS Library (AID 1347388)
Procedure, shortened: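 p53RE-bla HCT-116 cells (4000/well) were plated 5 h at 37C, exposed to compounds for 16 h at 37C over an 11-point concentration series, then loaded with CCF4 for 2 h at room temperature; 460/530 nm emission ratio read.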

[16] = qHTS assay for small molecule disruptors of mitochondrial membrane potential screened against the NCATS CANVASS Library (AID 1347389); further: series mostly up to about 46 µM; nearly all actives have a fitted effect of over 60% in size
Procedure, shortened: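 Compounds tested in 11-point qHTS series on HepG2 cells for 1 hr; membrane-potential dye added for 30 min at 37C. Lower red-to-green ratio indicates loss of potential.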

[17] = qHTS for activators of dead-cell proteases activity screened against the NCATS CANVASS Library (AID 1347392);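 further: luminescence from protease leaking out of membrane-damaged cells cleaving impermeant substrate; rising signal means more cytotoxicity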
Procedure, shortened: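 HepG2 cells (2000/well) attached 18 h at 37C, then exposed 5 h to compounds (11-point qHTS). Dead-cell protease activity read as luminescence from cell-impermeant AAF-aminoluciferin substrate after 15 min at room temperature.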

[18] = qHTS for inhibitors of ER calcium dysfunction: SERCaMP assay screened against the NCATS CANVASS Library (AID 1347393); further: nearly all actives have a fitted effect of over 40% in size; further: potency means the concentration at half of the fitted maximal effect
Procedure, shortened: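 qHTS in SH-SY5Y reporter cells: 16 h compound pretreatment, 4 h thapsigargin, then secreted Gaussia luciferase measured by luminescence.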

[19] = Redox Reaction Profiling qHTS: Assay Interference Panel against the NCATS CANVASS Library (AID 1347401)
Procedure, shortened: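 Resazurin (5 uM) conversion to resorufin measured with 200 uM DTT in 50 mM HEPES pH 7.3, 50 mM NaCl. Compounds tested in 11-point qHTS series. Fluorescence (ex 525/em 598 nm) read before and after 15 min dark incubation.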

[20] = Secretion counterscreen for inhibitors of the SERCaMP assay screened against the NCATS CANVASS Library (AID 1347390);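 further: light from luciferase secreted into medium read as a measure of general secretion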; further: potency means the concentration at half of the fitted maximal effect
Procedure, shortened: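 SH-SY5Y cells expressing constitutively secreted GLuc, 1000 cells/well, attached 4 h at 37C, then exposed to compounds (0.001 - 77 uM, 11-pnt series) for 20 h. Coelenterazine added; luminescence read to flag secretory-pathway interferers.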

Measured: Potency

Sequence of Nuclear receptor subfamily 1 group I member 3 (Homo sapiens) (Q14994 whole entry, looked up): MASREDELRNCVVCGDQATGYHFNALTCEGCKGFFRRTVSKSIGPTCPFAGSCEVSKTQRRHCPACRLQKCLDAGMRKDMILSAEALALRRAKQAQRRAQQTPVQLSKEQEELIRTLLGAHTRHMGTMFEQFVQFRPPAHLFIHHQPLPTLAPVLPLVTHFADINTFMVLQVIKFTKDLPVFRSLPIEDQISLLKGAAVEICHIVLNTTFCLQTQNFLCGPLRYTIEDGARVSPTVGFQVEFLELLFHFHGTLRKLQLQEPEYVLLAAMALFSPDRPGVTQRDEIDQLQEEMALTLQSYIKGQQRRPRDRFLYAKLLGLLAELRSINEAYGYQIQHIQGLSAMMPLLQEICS

C[C@]12CC[C@]3(C1)[C@H](CC2=O)CC(OC(=O)c1ccccc1)[C@H]1[C@@](CO)(C(=O)O)CCC[C@@]13C (stereo not given in full)
not listed: [20]
inactive: all other assays above

C=C[C@]1(C)CC[C@@H]([C@H](C)C(=O)/C=C/C(C)C)O1
not listed: [18]
inactive: all other assays above

COC1C(O)C(OC(N)=O)C(Oc2ccc3c(O)c(NC(=O)c4ccc(O)c(CC=C(C)C)c4)c(=O)oc3c2C)OC1(C)C (stereo not given)
active: [20] 24.3 µM | [18] 27.2 µM
not listed: [16]
inactive: all other assays above

CC[C@H](C)C(NC(=O)[C@@H](NC)C(C)C)C(=O)NC1C(=O)N(C)[C@@H](C(C)O)C(=O)N[C@@H](C(C)C)C(=O)N(C)[C@@H](CC(C)C)C(=O)NC(C(C)C)C(=O)N(C)[C@@H](C(C)C)C(=O)N(C)[C@@H](Cc2c[nH]c3cccc(OC)c23)C(=O)N[C@@H](C(C)C)C(=O)N[C@@H]([C@H](O)c2ccccc2)C(=O)N[C@@H](C(C)C)C(=O)O[C@@H]1C (stereo partly drawn) (H-[NMeV][ξIle][ξThr(3R)(O-yl)][NMeThr(3ξ)]V[NMeL][ξV][NMeV][NMeTrp(4-OMe)]V[Phe(3R-OH)]V; ester 3-C)
active: [18] 27.2 µM
not listed: [8] | [10]
inactive: all other assays above

CC[C@@H]1C[C@@]2(CC)OC(=O)[C@@]3(CC)OC(=O)[C@@H]1[C@@H]23
inactive: all assays above

CC(O)/C=C/C1(O)C(C)(C)CC(O)CC1(C)O (stereo not given)
inactive: all assays above

— PubChem BioAssay (NCATS)
